Hit rate of the full screen: of about 5,500 compounds, about 2,000 (36%) were called active. Roughly 18% stayed inconclusive and do not appear here. Cut-off read from the data, not from the text of the source: active = normalized growth mostly below about 0.91 (no sharp cut-off); inconclusive = no clear call, values can overlap the other calls; inactive = mostly above about 0.92. This is one part of the list.
Assay: chemical genetic growth profiling, strain panel (AID 1159580);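 note: tested at 20 µM; growth read once vehicle control cultures reached saturation at 30 °C; 1 = growth at the plate median or of vehicle wells; lower values mean less growth of the strain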
Conditions: S. cerevisiae deletion strains, growth OD

Measured: normalized growth

CNC(=O)O/N=C\C(C)(C)SC
inactive: locus YAL013W, strain DEP1, active compounds read low 1.01 | locus YAL021C, strain ccr4, active compounds read low 0.997 | locus YAL026C, strain drs2, active compounds read low 1 | locus YAL030W, strain snc1, active compounds read low 1 | locus YBL061C, strain skt5, active compounds read low 1.01 | locus YBR009C, strain hhf1, active compounds read low 0.988 | locus YBR021W, strain FUR4, active compounds read low 1.03 | locus YBR023C, strain chs3, active compounds read low 1 | locus YBR171W, strain sec66, active compounds read low 1.01 | locus YBR229C, strain ROT2, active compounds read low 0.996 | locus YBR231C, strain swc5, active compounds read low 0.998 | locus YBR279W, strain paf1, active compounds read low 1.01 | locus YCL011C, strain gbp2, active compounds read low 1.01 | locus YCL016C, strain dcc1, active compounds read low 1.01 | locus YCL029C, strain bik1, active compounds read low 0.987 | locus YCL061C, strain MRC1, active compounds read low 1.01 | locus YCL069W, strain vba3, active compounds read low 1.01 | locus YCR088W, strain abp1, active compounds read low 1 | locus YDL005C, strain med2, active compounds read low 1 | locus YDL035C, strain GPR1, active compounds read low 1.02 | locus YDL040C, strain nat1, active compounds read low 0.99 | locus YDL074C, strain BRE1, active compounds read low 1.08 | locus YDL101C, strain DUN1, active compounds read low 1.01 | locus YDL134C, strain PPH21, active compounds read low 1.01 | locus YDL185W, strain tfp1, active compounds read low 0.99 | locus YDL192W, strain arf1, active compounds read low 0.994 | locus YDR001C, strain nth1, active compounds read low 1.01 | locus YDR069C, strain doa4, active compounds read low 0.999 | locus YDR101C, strain arx1, active compounds read low 0.986 | locus YDR137W, strain rgp1, active compounds read low 1.02 | locus YDR150W, strain NUM1, active compounds read low 1.01 | locus YDR159W, strain sac3, active compounds read low 0.965 | locus YDR162C, strain NBP2, active compounds read low 1.01 | locus YDR195W, strain ref2 0.964 | locus YDR297W, strain sur2, active compounds read low 0.999 | locus YDR318W, strain mcm21, active compounds read low 0.993 | locus YDR334W, strain swr1, active compounds read low 1.01 | locus YDR335W, strain msn5, active compounds read low 1.01 | locus YDR388W, active compounds read low 0.985 | locus YDR392W, strain spt3, active compounds read low 0.886 | locus YDR502C, strain sam2, active compounds read low 1 | locus YEL003W, strain gim4, active compounds read low 1.01 | locus YEL037C, strain rad23, active compounds read low 1.01 | locus YEL061C, strain CIN8 (second series), active compounds read low 1.01 | locus YEL061C, strain CIN8, active compounds read low 1 | locus YER015W, strain faa2, active compounds read low 1.02 | locus YER016W, strain bim1, active compounds read low 1.01 | locus YER110C, active compounds read low 0.983 | locus YER111C, strain swi4, active compounds read low 1.02 | locus YER155C, strain BEM2 (second series), active compounds read low 0.995 | locus YER155C, strain BEM2, active compounds read low 0.998 | locus YER167W, strain BCK2, active compounds read low 1.02 | locus YFR010W, strain ubp6, active compounds read low 0.998 | locus YGL078C, strain dbp3, active compounds read low 0.986 | locus YGL086W, strain mad1, active compounds read low 0.987 | locus YGL167C, strain pmr1, active compounds read low 0.995 | locus YGL173C, strain kem1, active compounds read low 0.997 | locus YGL227W, strain vid30, active compounds read low 1.01 | locus YGL240W, strain doc1, active compounds read low 0.972 | locus YGL248W, strain PDE1, active compounds read low 1.01 | locus YGL253W, strain hxk2, active compounds read low 0.997 | locus YGR078C, strain PAC10, active compounds read low 1.01 | locus YGR135W, strain pre9, active compounds read low 1 | locus YGR229C, strain SMI1, active compounds read low 1.03 | locus YGR252W, strain gcn5, active compounds read low 0.98 | locus YHR013C, strain ard1, active compounds read low 0.971 | locus YHR027C, strain rpn1, active compounds read low 1 | locus YHR030C, strain SLT2, active compounds read low 0.984 | locus YHR079C, strain IRE1 (second series), active compounds read low 0.988 | locus YHR094C, strain hxt1, active compounds read low 0.983 | locus YHR129C, strain ARP1, active compounds read low 1.02 | locus YHR142W, strain chs7, active compounds read low 1 | locus YHR200W, strain rpn10, active compounds read low 0.98 | locus YIL066C, strain RNR3, active compounds read low 1.03 | locus YIL073C, strain SPO22, active compounds read low 0.995 | locus YIL125W, strain kgd1, active compounds read low 0.997 | locus YIR030C, strain dcg1, active compounds read low 0.992 | locus YJL092W, strain hpr5, active compounds read low 1.01 | locus YJL095W, strain BCK1 (second series), active compounds read low 1 | locus YJL095W, strain BCK1, active compounds read low 1.03 | locus YJL115W, strain asf1, active compounds read low 1.02 | locus YJL129C, strain trk1, active compounds read low 1.01 | locus YJL134W, strain LCB3, active compounds read low 1 | locus YJL154C, strain vps35, active compounds read low 1.02 | locus YJL164C, strain tpk1, active compounds read low 1.01 | locus YJL166W, strain qcr8, active compounds read low 1 | locus YJL168C, strain set2, active compounds read low 0.98 | locus YJL187C, strain SWE1 (second series), active compounds read low 1.01 | locus YJL187C, strain SWE1, active compounds read low 0.998

Reference: PubChem BioAssay AID1159580 (chemical genetic matrix, 2015)
